Compound activity: PubChem BioAssay, several laboratories
The list is not random: actives were taken first. Their share in the collection is about 2.7%.
SENP8 block-1 – inhibitors of human SENP8 protease; Q96LD8; recombinant SENP8, Nedd8 substrate fluorescence; inhibition, % at 20 µM; actives 0.64% (n = 360,000); AID 602440; in the data active = inhibition mostly above about 40%, no sharp cut-off; inactive = mostly below about 27%
Target sequence (Q96LD8 whole entry, looked up): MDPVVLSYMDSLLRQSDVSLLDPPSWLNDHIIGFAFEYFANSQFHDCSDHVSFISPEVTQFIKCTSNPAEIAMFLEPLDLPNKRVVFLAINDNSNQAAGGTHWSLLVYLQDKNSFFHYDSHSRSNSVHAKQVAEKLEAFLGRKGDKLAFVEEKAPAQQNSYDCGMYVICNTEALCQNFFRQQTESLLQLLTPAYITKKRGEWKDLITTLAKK
SENP7 inh – blocks the human protease SENP7; recombinant SENP7, Z-RLRGG-aminoluciferin luminescence, 40 min; inhibition, % at 5 µM; actives 1.5% (n = 330,000);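 active = inhibition above about 50% at the single test dose, limit read from the data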
HSP90 inh – HSP90 refolding inhibition in rabbit reticulocyte lysate. luciferase refolding luminescence, 3 h. actives 0.91% (n = 290,000). AID 1789. inhibition, % at 5.6 µM;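 active = inhibition above the screen-wide mean plus 3 SD, computed separately per campaign, cut at about 16% in these data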;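 also: inhibitors lower the luminescence because luciferase stays unfolded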
SENP8 block-2 – inhibitors of human SENP8 protease; actives 1.2% (n = 330,000); AID 2540; Q96LD8; purified SENP8, Z-RLRGG-aminoluciferin cleavage, luminescence; inhibition, % at 10 µM; in the data active = inhibition above about 50%
SENP6 block – blocks the human protease SENP6; Q9GZR1; Recombinant SENP6 catalytic domain, aminoluciferin luminescence; inhibition, % at 10 µM; actives 1.8% (n = 330,000); AID 2599;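 active = inhibition above about 50% at the single tested dose, limit read from the data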
SENP8 conf – confirmation of human SENP8 protease inhibitors; Recombinant SENP8, Z-RLRGG-aminoluciferin luminescence, 60 min; shares compounds with SENP7 inh; actives 40% (n = 6,200); inhibition, % at 12.5 µM;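 active = mean inhibition across replicates above about 50%, limit read from the data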
SENP6 conf – confirmation of human SENP6 protease inhibitors | shares compounds with SENP7 inh | recombinant SENP6, Z-RLRGG-aminoluciferin luminescence | inhibition, % at 12.5 µM | actives 58% (n = 6,200) | AID 488915
SENP7 conf – confirmation of human SENP7 protease inhibitors. shares compounds with SENP7 inh. recombinant SENP7, Z-RLRGG-aminoluciferin luminescence, 40 min. inhibition, % at 12.5 µM. actives 69% (n = 6,200). AID 488917
Casp3 SENP sel – caspase-3 inhibition (SENP selectivity assay) | shares compounds with SENP7 inh | actives 60% (n = 6,200) | inhibition, % at 12.5 µM | purified caspase-3, Z-DEVD-aminoluciferin luminescence, 60 min | AID 488918;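 active = mean inhibition above about 50%, limit read from the data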
Target sequence (P42574 28-227 limits assumed): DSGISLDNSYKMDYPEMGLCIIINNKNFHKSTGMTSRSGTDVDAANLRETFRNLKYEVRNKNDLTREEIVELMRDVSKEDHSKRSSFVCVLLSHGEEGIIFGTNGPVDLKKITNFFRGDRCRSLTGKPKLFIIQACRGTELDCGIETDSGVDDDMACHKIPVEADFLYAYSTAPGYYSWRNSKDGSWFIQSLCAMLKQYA
Luc interf – counter-screen for SENP inhibitors: luminescence interference. shares compounds with SENP7 inh. Pre-incubated SENP8/Z-RLRGG-aminoluciferin, luciferase luminescence interference. inhibition, % at 12.5 µM. actives 39% (n = 6,200). AID 488919;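 active = mean inhibition above about 50% when retested at one dose, limit read from the data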
Large screens that a line does not name were inactive (follow-up assays come after a bar, where shown).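 The calls were made as follows, unless noted: active = mean inhibition above about 50% in the one-dose retest (limit read from the data); inactive = the rest.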

Cc1[nH]n(-c2ccc([N+](=O)[O-])cc2)c(=O)c1C=NCCN1CCN(C(=O)c2cccc(F)c2)CC1	SENP7 inh 88.4, SENP8 block-2 67.1, SENP6 block 90.3 | SENP8 conf inactive | SENP6 conf inactive | SENP7 conf inactive | Casp3 SENP sel inactive | Luc interf 56.9
COc1ccccc1NC(=O)Nc1ccc(-n2ccc(C(F)(F)F)n2)cc1	SENP7 inh 82, SENP8 block-2 73, SENP6 block 80 | SENP8 conf 76 | SENP6 conf 82 | SENP7 conf 93 | Casp3 SENP sel inactive | Luc interf 69
Cc1ccc(-c2nc3cc(N)ccc3o2)cc1	SENP7 inh 90, SENP8 block-2 75, SENP6 block 88 | SENP8 conf inactive | SENP6 conf 86 | SENP7 conf 97 | Casp3 SENP sel 82 | Luc interf 58
CN(Cc1ccccc1)S(=O)(=O)c1ccc(Cl)c(C(=O)NCc2ccncc2)c1	none (no result: HSP90 inh)
C/C(=N\NC(=O)c1nn(C)c(C)c1Br)c1ccc(NC(=O)c2ccoc2C)cc1	SENP7 inh 60 | SENP8 conf inactive | SENP6 conf inactive | SENP7 conf inactive | Casp3 SENP sel inactive | Luc interf inactive
NC(=O)[C@@H]1CCCCNc2c(F)cc([N+](=O)[O-])cc2C(=O)N[C@@H](CC(=O)O)C(=O)N[C@@H](CCC(=O)O)C(=O)N1	none
O=[N+]([O-])c1cc(NCCO)c(N2CCCCCC2)c2nonc12	SENP6 block 56 | SENP8 conf inactive | SENP6 conf inactive | SENP7 conf inactive | Casp3 SENP sel inactive | Luc interf inactive
COc1ccccc1-c1cnc2c(c1)C(=O)N([C@@H](C)CO)C[C@H](C)[C@H](CN(C)C)O2	none (no result: SENP7 inh, HSP90 inh, SENP8 block-2, SENP6 block)
Cc1cc(C)cc(NC(=O)CSc2nnc(C3CC3)n2CC2CCCO2)c1 (configuration not stated)	none
Cc1cn(C2OC(CC(=O)Oc3ccccc3)C(O)C2O)c(=O)[nH]c1=O (configuration not stated)	none (no result: HSP90 inh)
CCCOc1ccc(C(=O)Nc2cccnc2)cc1	SENP7 inh 68.8, SENP6 block 69.8 | SENP8 conf 53.8 | SENP6 conf 51.5 | SENP7 conf 85.7 | Casp3 SENP sel 82.7 | Luc interf 68.6
COc1ccc(/C(N)=N/OC(=O)CSc2ccccc2)cc1	SENP7 inh 63, SENP6 block 77 | SENP8 conf 57 | SENP6 conf 65 | SENP7 conf 87 | Luc interf inactive
Cc1ccc(OCC(=O)Nc2cccc(-c3nnc(-c4ccccc4)o3)c2)cc1	none
Cc1nn2cc(-c3ncc(C(F)(F)F)cc3Cl)cnc2c1Br	SENP7 inh 90, SENP8 block-2 76, SENP6 block 83 | SENP8 conf 61 | SENP6 conf 60 | SENP7 conf inactive | Casp3 SENP sel inactive | Luc interf inactive
COc1ccccc1NC(=O)Nc1ccc(N2CCOCC2)cc1	SENP7 inh 56, SENP6 block 64 | SENP8 conf 65 | SENP6 conf 62 | SENP7 conf 87 | Casp3 SENP sel 80 | Luc interf 66
O=C(Nc1cccc2ccccc12)N1CCN(c2ccccc2)CC1	none
COc1ccccc1C1C(C(=O)c2cc3ccccc3o2)=C(O)C(=O)N1c1cc(C)on1 (configuration not stated)	none
N#C/C(=C(/O)c1ccc([N+](=O)[O-])o1)c1nc2ccccc2[nH]1	SENP6 block 66 | SENP8 conf inactive | SENP6 conf inactive | SENP7 conf inactive | Casp3 SENP sel inactive | Luc interf inactive
CC1CCN(CCCNC(=O)c2coc3nc4ccccc4nc23)CC1	SENP8 block-2 64, SENP6 block 86 | SENP8 conf 76 | SENP6 conf 70 | SENP7 conf 86 | Casp3 SENP sel 88 | Luc interf 74
COc1ccc(-n2c(N)c(C(=O)NCc3ccco3)c3nc4ccccc4nc32)cc1OC	none
O=C(c1cc(-c2ccncc2)nc2ccccc12)N1CCOCC1	none (no result: HSP90 inh)
O=C(Nc1cccc(Cl)c1)c1nc[nH]c1C(=O)N1CCc2ccccc2C1	none (no result: HSP90 inh)
Cc1nc2c(-c3ccc(F)cc3)c(C)nn2c(C)c1CCC(=O)N1CCOCC1	none
O=C(/C=C/c1ccccc1)c1ccc2c(c1)OCO2	SENP7 inh 93.3, SENP8 block-2 76.3, SENP6 block 82.4 | SENP8 conf inactive | SENP6 conf 50.6 | SENP7 conf inactive | Casp3 SENP sel inactive | Luc interf 89.5
COc1ccc(-c2csc(NC(=S)NC(=O)c3ccco3)n2)cc1Br	none
COc1ccc(/C=N/n2cnc3scc(-c4cccs4)c3c2=O)cc1OC	none
CCOC(=O)c1ccc(NC(=O)c2ccnn2C)cc1	SENP7 inh 58, SENP8 block-2 59, SENP6 block 68 (no result: HSP90 inh) | SENP8 conf inactive | SENP6 conf inactive | SENP7 conf inactive | Casp3 SENP sel inactive | Luc interf inactive
CCOC(=O)N1CCN(Cc2ccc3c(c2)OCO3)CC1	none
CCn1c(=O)c(C(=O)NNS(=O)(=O)c2ccc(NC(=O)OC)cc2)c(O)c2ccccc21	none
Cc1nc2c3cc(F)ccc3n(Cc3ccc(F)cc3)c2s1	none
COC(=O)c1ccc(-c2ccc(F)cc2)nc1C	SENP7 inh 52.7, SENP6 block 61.5 | SENP8 conf inactive | SENP6 conf inactive | SENP7 conf 77.0 | Casp3 SENP sel inactive | Luc interf inactive
COc1ccc(/C=C2/SC(=S)N(n3c(C)ccc3C)C2=O)cc1	none
O=c1[nH]c(N/N=C/c2ccccc2)nc2ccccc12	none
COc1ccc(/C=N/Nc2ccccn2)cc1O	SENP6 block 57 | SENP8 conf inactive | SENP6 conf inactive | SENP7 conf 77 | Casp3 SENP sel 72 | Luc interf 64
COc1ccc(-c2cc(=O)c3c(O)cc(O)cc3o2)cc1	SENP7 inh 85, SENP8 block-2 68, SENP6 block 84 (no result: HSP90 inh) | SENP8 conf inactive | SENP6 conf 52 | SENP7 conf 64 | Casp3 SENP sel 75 | Luc interf inactive
O=C(O)c1ccccc1/C=N/NC(=O)C1CCCCC1	none
Cc1ccc(-c2nc3cc(C)ccc3o2)cc1	SENP7 inh 90, SENP8 block-2 89, SENP6 block 90 | SENP8 conf 58 | SENP6 conf 77 | SENP7 conf 94 | Casp3 SENP sel 78 | Luc interf inactive
Cc1ccc2nc(-c3ccccn3)oc2c1	SENP7 inh 81, SENP8 block-2 63, SENP6 block 83 | SENP8 conf inactive | SENP6 conf 71 | SENP7 conf 95 | Casp3 SENP sel 89 | Luc interf inactive
